# According to publication PMC5540273 (PLoS ONE, 2017):
# Several values for one entry are separate records, joined by “and”; a condition that tells them apart may be missing. Equal entries are not always repeated. Where two headings read alike, the source gives them in different places.
# Tests used:
# [1] = system: T1, VPS34; conditions: concentration: 1 μM, replicates: in singlicate, n = 1
# T1 construct: gene PIK3C3
# [2] = system: VRK2; conditions: concentration: 1 μM, replicates: in singlicate, n = 1
# [3] = system: WEE1; conditions: concentration: 1 μM, replicates: in singlicate; n = 1
# [4] = system: WEE2; conditions: concentration: 1 μM, replicates: in singlicate, n = 1
# [5] = system: WNK1; conditions: concentration: 1 μM, replicates: in singlicate; n = 1
# [6] = system: WNK2; conditions: concentration: 1 μM, replicates: in singlicate, n = 1
# [7] = system: WNK3; conditions: concentration: 1 μM, replicates: in singlicate, n = 1
# [8] = system: WNK4; conditions: concentration: 1 μM, replicates: in singlicate, n = 1
# [9] = system: T2, YANK1; conditions: concentration: 1 μM, replicates: in singlicate, n = 1
# T2 construct: gene STK32A
# [10] = system: T3, YANK2; conditions: concentration: 1 μM, replicates: in singlicate; n = 1
# T3 construct: gene STK32B
# [11] = system: T4, YANK3; conditions: concentration: 1 μM, replicates: in singlicate, n = 1
# T4 construct: gene STK32C
# [12] = system: T5, YES; conditions: concentration: 1 μM, replicates: in singlicate, n = 1
# T5 construct: gene YES1
# [13] = system: T6, YSK1; conditions: concentration: 1 μM, replicates: in singlicate, n = 1
# T6 construct: gene STK25
# [14] = system: T7, YSK4; conditions: concentration: 1 μM, replicates: in singlicate, n = 1
# T7 construct: gene MAP3K19
# [15] = system: ZAK; conditions: concentration: 1 μM, replicates: in singlicate, n = 1
# [16] = system: ZAP70; conditions: concentration: 1 μM, replicates: in singlicate; n = 1
# [17] = system: T8, p38-alpha; conditions: concentration: 1 μM, replicates: in singlicate, n = 1
# T8 construct: gene MAPK14
# [18] = system: T9, p38-beta; conditions: concentration: 1 μM, replicates: in singlicate; n = 1
# T9 construct: gene MAPK11
# [19] = system: p38-delta; conditions: concentration: 1 μM, replicates: in singlicate, n = 1
# [20] = system: T10, p38-gamma; conditions: concentration: 1 μM, replicates: in singlicate, n = 1
# T10 construct: gene MAPK12
# 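Also: KINOMEscan kinase panel screen.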
smiles,measurement,setting,value
Nc1nc(-c2ccc3c(N)n[nH]c3c2)cc(N2CCCC2)n1 [GSK2227430],%Inh,[1],0%
same,%Inh,[2],0%
same,%Inh,[3],35%
same,%Inh,[4],0%
same,%Inh,[5],0%
same,%Inh,[6],0%
same,%Inh,[7],8%
same,%Inh,[8],0%
same,%Inh,[9],0%
same,%Inh,[10],0%
same,%Inh,[11],0%
same,%Inh,[12],0%
same,%Inh,[13],9%
same,%Inh,[14],36%
same,%Inh,[15],0%
same,%Inh,[16],0%
same,%Inh,[17],0%
same,%Inh,[18],0%
same,%Inh,[19],25%
same,%Inh,[20],0%
CN1c2ccc(NCc3ccc(F)cc3)cc2-c2c(cnn2C)S1(=O)=O,%Inh,[1],0%
same,%Inh,[2],0%
same,%Inh,[3],0%
same,%Inh,[4],0%
same,%Inh,[5],42%
same,%Inh,[6],5%
same,%Inh,[7],8%
same,%Inh,[8],0%
same,%Inh,[9],0%
same,%Inh,[10],3%
same,%Inh,[11],0%
same,%Inh,[12],0%
same,%Inh,[13],0%
same,%Inh,[14],8%
same,%Inh,[15],0%
same,%Inh,[16],0%
same,%Inh,[17],0%
same,%Inh,[18],0%
same,%Inh,[19],13%
same,%Inh,[20],0%
Cn1cc(-c2ccc3c(c2)CCN3C(=O)Cc2ccccc2Cl)c2c(N)ncnc21 [GSK2608885],%Inh,[1],0%
same,%Inh,[2],0%
same,%Inh,[3],0%
same,%Inh,[4],0%
same,%Inh,[5],0%
same,%Inh,[6],17%
same,%Inh,[7],6%
same,%Inh,[8],25%
same,%Inh,[9],32%
same,%Inh,[10],84%
same,%Inh,[11],23%
same,%Inh,[12],99.7%
same,%Inh,[13],20%
same,%Inh,[14],0%
same,%Inh,[15],97.9%
same,%Inh,[16],0%
same,%Inh,[17],99.9%
same,%Inh,[18],99.5%
same,%Inh,[19],26%
same,%Inh,[20],20%
COc1cc2ncn(-c3cc(OCc4sccc4Cl)c(C(N)=O)s3)c2cc1OC [GSK448459],%Inh,[1],60%
same,%Inh,[2],5%
same,%Inh,[3],4%
same,%Inh,[4],5%
same,%Inh,[5],19%
same,%Inh,[6],45%
same,%Inh,[7],60%
same,%Inh,[8],31%
same,%Inh,[9],11%
same,%Inh,[10],0%
same,%Inh,[11],0%
same,%Inh,[12],6%
same,%Inh,[13],0%
same,%Inh,[14],89%
same,%Inh,[15],0%
same,%Inh,[16],0%
same,%Inh,[17],0%
same,%Inh,[18],0%
same,%Inh,[19],23%
same,%Inh,[20],0%
O=C(NCCCN1CCOCC1)c1cccc(Nc2nccc(Nc3ccc(Oc4ccccc4)cc3)n2)c1 [GW663929],%Inh,[1],0%
same,%Inh,[2],17%
same,%Inh,[3],31%
same,%Inh,[4],0%
same,%Inh,[5],11%
same,%Inh,[6],14%
same,%Inh,[7],33%
same,%Inh,[8],0%
same,%Inh,[9],0%
same,%Inh,[10],0%
same,%Inh,[11],1%
same,%Inh,[12],84%
same,%Inh,[13],22%
same,%Inh,[14],26%
same,%Inh,[15],47%
same,%Inh,[16],6%
same,%Inh,[17],11%
same,%Inh,[18],0%
same,%Inh,[19],18%
same,%Inh,[20],0%
Cc1c(Cn2c(C)nn3c(=O)cc(N4CCOC(C)C4)nc23)cccc1C(F)(F)F (centres unmarked) [GSK2344444],%Inh,[1],48%
same,%Inh,[2],0%
same,%Inh,[3],10%
same,%Inh,[4],0%
same,%Inh,[5],4%
same,%Inh,[6],0%
same,%Inh,[7],2%
same,%Inh,[8],0%
same,%Inh,[9],0%
same,%Inh,[10],0%
same,%Inh,[11],13%
same,%Inh,[12],3%
same,%Inh,[13],0%
same,%Inh,[14],9%
same,%Inh,[15],0%
same,%Inh,[16],0%
same,%Inh,[17],0%
same,%Inh,[18],0%
same,%Inh,[19],17%
same,%Inh,[20],0%
NCCNS(=O)(=O)c1ccc(-c2ccnc3[nH]ccc23)cc1 [GSK977617],%Inh,[1]; 1 µM,90% and 80%
same,%Inh,[2]; 1 µM,13% and 7%
same,%Inh,[3],9%
same,%Inh,[4]; 1 µM,5% and 15%
same,%Inh,[5],0%
same,%Inh,[6]; 1 µM,7% and 0%
same,%Inh,[7]; 1 µM,8% and 15%
same,%Inh,[8]; 1 µM,0% and 5%
same,%Inh,[9]; 1 µM,36% and 0%
same,%Inh,[10],0%
same,%Inh,[11]; 1 µM,8% and 0%
same,%Inh,[12]; 1 µM,11% and 0%
same,%Inh,[13]; 1 µM,32% and 25%
same,%Inh,[14]; 1 µM,98.1% and 97.3%
same,%Inh,[15]; 1 µM,18% and 0%
same,%Inh,[16],0%
same,%Inh,[17]; 1 µM,0% and 8%
same,%Inh,[18],0%
same,%Inh,[19]; 1 µM,65% and 49%
same,%Inh,[20]; 1 µM,29% and 55%
CNc1ncnc2[nH]ncc12 [SKF-18355],%Inh,[1],30%
same,%Inh,[2],10%
same,%Inh,[3],5%
same,%Inh,[4],0%
same,%Inh,[5],0%
same,%Inh,[6],0%
same,%Inh,[7],12%
same,%Inh,[8],0%
same,%Inh,[9],0%
same,%Inh,[10],9%
same,%Inh,[11],0%
same,%Inh,[12],0%
same,%Inh,[13],0%
same,%Inh,[14],46%
same,%Inh,[15],0%
same,%Inh,[16],24%
same,%Inh,[17],6%
same,%Inh,[18],8%
same,%Inh,[19],0%
same,%Inh,[20],0%
N#Cc1ccc(-c2cc(-c3c[nH]nc3-c3ccccn3)ccn2)cc1 [GW693028],%Inh,[1],0%
same,%Inh,[2],13%
same,%Inh,[3],2%
same,%Inh,[4],0%
same,%Inh,[5],7%
same,%Inh,[6],15%
same,%Inh,[7],30%
same,%Inh,[8],30%
same,%Inh,[9],15%
same,%Inh,[10],7%
same,%Inh,[11],6%
same,%Inh,[12],13%
same,%Inh,[13],0%
same,%Inh,[14],33%
same,%Inh,[15],15%
same,%Inh,[16],0%
same,%Inh,[17],30%
same,%Inh,[18],0%
same,%Inh,[19],22%
same,%Inh,[20],0%
Cc1cccc(-c2nc(-c3ccc(S(C)(=O)=O)cc3)sc2-c2ccncc2)c1,%Inh,[1],12%
same,%Inh,[2],0%
same,%Inh,[3],0%
same,%Inh,[4],7%
same,%Inh,[5],0%
same,%Inh,[6],0%
same,%Inh,[7],0%
same,%Inh,[8],0%
same,%Inh,[9],0%
same,%Inh,[10],23%
same,%Inh,[11],23%
same,%Inh,[12],0%
same,%Inh,[13],18%
same,%Inh,[14],9%
same,%Inh,[15],30%
same,%Inh,[16],0%
same,%Inh,[17],92.4%
same,%Inh,[18],0%
same,%Inh,[19],19%
same,%Inh,[20],12%
